Experimental findings from PubChem BioAssay AID504339 (National Center for Advancing Translational Sciences (NCATS), 2011) are described below.

The campaign covered roughly 390,000 compounds. About 17,000 (4.4%) were called active. Inconclusive results (about 8%) are left out. The sample holds actives, similar compounds and a random draw of the others, so the mix is not that of the screen. Unmarked numbers belong to inactive results. Calls come from the whole dose curve; as a rule, active = well fitted inhibition curve with a large enough effect; inconclusive = small, poorly fitted or top-dose-only effect; inactive = no such curve, though single readings can be large or run the other way.
% is set by controls: 0 for no effect and ±100 for the full control effect; potency is the fitted concentration of half-maximal effect.

Chain of Lysine-specific demethylase 4A (Homo sapiens) (O75164 whole entry, looked up, the tested form may be a part): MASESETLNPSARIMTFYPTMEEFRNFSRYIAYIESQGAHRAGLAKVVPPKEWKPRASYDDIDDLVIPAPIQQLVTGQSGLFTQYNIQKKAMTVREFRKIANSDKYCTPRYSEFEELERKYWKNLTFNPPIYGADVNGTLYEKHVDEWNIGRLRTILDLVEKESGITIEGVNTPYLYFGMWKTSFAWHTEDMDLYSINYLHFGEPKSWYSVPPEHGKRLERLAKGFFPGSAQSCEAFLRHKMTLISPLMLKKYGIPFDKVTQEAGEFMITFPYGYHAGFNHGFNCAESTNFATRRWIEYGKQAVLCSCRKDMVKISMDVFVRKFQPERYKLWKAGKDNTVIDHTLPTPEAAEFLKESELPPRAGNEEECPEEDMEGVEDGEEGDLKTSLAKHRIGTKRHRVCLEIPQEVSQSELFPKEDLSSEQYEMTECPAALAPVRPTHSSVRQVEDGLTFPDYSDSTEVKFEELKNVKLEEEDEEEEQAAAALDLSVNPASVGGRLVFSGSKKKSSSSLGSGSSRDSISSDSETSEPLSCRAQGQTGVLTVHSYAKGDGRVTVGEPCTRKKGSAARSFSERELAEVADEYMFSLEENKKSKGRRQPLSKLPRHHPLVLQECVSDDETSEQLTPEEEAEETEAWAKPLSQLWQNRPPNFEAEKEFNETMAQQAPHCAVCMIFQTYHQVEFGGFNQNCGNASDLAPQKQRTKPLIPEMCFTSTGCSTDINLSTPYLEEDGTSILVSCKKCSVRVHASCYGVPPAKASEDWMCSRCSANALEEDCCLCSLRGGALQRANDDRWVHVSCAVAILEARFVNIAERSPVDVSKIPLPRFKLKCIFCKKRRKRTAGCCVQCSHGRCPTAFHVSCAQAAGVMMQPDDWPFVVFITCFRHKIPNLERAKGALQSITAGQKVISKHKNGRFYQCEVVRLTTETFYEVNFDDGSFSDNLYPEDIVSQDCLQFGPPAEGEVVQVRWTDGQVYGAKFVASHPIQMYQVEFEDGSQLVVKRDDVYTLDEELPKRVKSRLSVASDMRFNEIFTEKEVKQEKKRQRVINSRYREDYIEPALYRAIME

The test concerns the target Lysine-specific demethylase 4A (Homo sapiens) (UniProt O75164). As to the kind of experiment: qHTS Assay for Inhibitors of JMJD2A-Tudor Domain. Note: nearly all actives have a fitted effect of over 50% in size. The note with it: AlphaScreen JMJD2A-Tudor / H3K4me3 peptide binding; series mostly up to 114 µM; activity change, negative = inhibition: at the top concentration. The source says:
JMJD2A is a jumonji-domain-containing lysine demethylase that uses Fe(II) together with 2-OG to effect oxidative demethylation of histones. Methylation is one of many […] modification that affect epigenetic transcription. […] It is proposed that the functions of JmjD2A binding to the histones, is to maintain marks after they are installed and to spread the modifications by […], establishing a self-propagating cycle for rapid methylation over a large area of chromatin. […] Thus, small molecule targeting of the JMJD2A-tudor domain interaction with its target methylhistone mark is expected to enable sophisticated experiments probing the fine regulatory pathways leading to selective demethylation of a given methyllysine locus based on the methylation state of adjacent histone marks. A quantitative high throughput AlphaScreen has been developed to identify small molecule inhibitors based on a protocol published by NCGC and SGC [4].
Although AlphaScreen has significant advantages with its utility in a variety of epigenetic target assays, the primary screening data provided in this deposition should be used with caution due to the prevalence of screening artifacts. The top compound concentration tested was high (>100uM) in this assay, which increases number of actives and potential artifacts. An AlphaScreen counterscreen is highly recommended to be run against any putative actives to eliminate non-specific artifacts. Alternatively, one can use other AlphaScreen assays in PubChem to filter out promiscuous hits.
[1] Lee, J. et al. Distinct binding modes specify the recognition of methylated histone H3K4 and H4K20 by JMJD2A-tudor. Nat Struct Mol Biol. 15(1); 109-11. 2008. PMID: 18084306
[2] Yasgar, et al. Compound Management for Quantitative High-Throughput Screening. JALA. 2008 Apr;13(2):79-89. PMID: 18496600
[3] Inglese, et al. Quantitative high-throughput screening: a titration-based approach that efficiently identifies biological activities in large chemical libraries. Proc Natl Acad Sci. 1;103(31):11473-8. 2006. PMID: 16864780
[4] Quinn et al. A homogeneous method for investigation of methyl-dependent protein-protein interactions in epigenetics. Nucleic Acids Res., 38(2):e11. 2010. PMID: […]
[5] Baell,Holloway. New substructure filters for removal of pan assay interference compounds (PAINS) from screening libraries and for their exclusion in bioassays. J Med Chem. 53(7):2719-40. 2010. PMID: 20131845
NIH Molecular Libraries Probe Production Network [MLPCN]
NIH Chemical Genomics Center [NCGC]
Structural Genomics Consortium (SGC)
To each well of a 1,536w plate, 2ul of JMJD2A-Tudor (final 100nM) and 1ul biotinylated histone peptide methylated at Lys4 [b-H3(1-18)K4me3] (final 50nM) were added in 1x PBS buffer, pH 7.4, containing 0.01% Tween-20, using a nanoliter dispenser. Formation of a protein-peptide complex proceeded at room temperature for 30 min. A Kalypsys pin-tool transferred 23nl of library compound solution in DMSO to each well. Following a 30 min incubation of the protein-peptide complex with compounds at room temperature, a mixture of 40 µg/mL each streptavidin-coated donor and nickel chelate acceptor AlphaScreen beads (final 10 µg/mL) was added in a 1ul dispense for a final volume of 4ul, followed by a brief centrifugation (1000 rpm, 1 min). Plates were incubated protected from the light for 20 min at room temperature. Microplates were then read on an EnVision multilabel plate reader using the 1,536 plate HTS AlphaScreen aperture (excitation time 80 ms, measurement time 240 ms).
`COc1ccc(-c2c(C)c3ccc(O)c(CN4CCCC4)c3oc2=O)cc1OC`: the “activity change, negative = inhibition” value is -2.9%.
Same read-out and setting: for `CCCCN(C)CCCNC(=O)CN1N=C(c2ccc(OC)cc2)CCC1=O` the value was -2.24%.
Consider `CCn1c(SCC(=O)Nc2nc(C)cs2)nnc1C(C)NC(=O)c1ccccc1` (stereo unspecified), for which the Potency was 79.4 µM (active).
Take `CCOc1ccc(C(=O)N(Cc2ccc(N(C)C)cc2)C2CCS(=O)(=O)C2)cc1` (stereo unspecified): the “activity change, negative = inhibition” value is -25.5%.
Still for that read-out and setting: for `COc1ccccc1NC1=NC(c2ccc(Cl)cc2)N=C(N)N1` (stereo unspecified) the value was -20.7%; for `CC(=O)N1c2ccc(S(=O)(=O)N3CCCCCC3)cc2CC1C(=O)NCc1ccccc1C` (stereo unspecified), -4.97%.
On the same count and under the same terms, for `CCC(=O)Nc1cccc(C(=O)OCc2cc(=O)n3nc(CC)sc3n2)c1` the value was -3.97%; for `Brc1ccccc1/C=N/Nc1nc2ccccc2o1`, -17.8%.
Still for that read-out and setting: the figure for `Cc1cccc(N2CCN(C(=O)CCn3c(=O)c4cccn4c4cccnc43)CC2C)c1` (stereo unspecified) is -33.3%; for `O=C(CC1N=C2c3ccccc3N=C(SCc3ccc(F)cc3)N2C1=O)NCc1cccs1` (stereo unspecified) it is -21%.
`Cc1cc(-c2n[nH]c(=S)n2/N=C/c2ccco2)n[nH]1`: the Potency is 3.98 µM (active).
`CCn1c2ccccc2c2cc(NC(=O)CNC)ccc21`: the Potency was 1 µM (active).
With `CC(=O)Nc1ccc(NC(=O)COc2ccc(S(=O)(=O)NC(C)c3ccccc3)cc2)cc1` (stereo unspecified), the “activity change, negative = inhibition” value is -12.4%.
Same read-out and setting: for `CC(=O)c1cccc(NC(=O)C2COc3ccccc3O2)c1` (stereo unspecified) the value was -2.33%; for `CC(=O)c1ccc(NC(=O)C2CCN(S(=O)(=O)c3c(C)noc3/C=C/c3ccc(C)cc3)CC2)cc1`, -16.6%.
For `Cc1ccc(N2C(=O)CC(Sc3ncn[nH]3)C2=O)cc1` (stereo unspecified), the Potency was 28.2 µM (active).
On to `CCOC(=O)c1ccc(NC(=O)C2CC(=O)N(c3ccc(C(C)C)cc3)C2)cc1` (stereo unspecified), for which the “activity change, negative = inhibition” value was -15.4%.
As to `CN(Cc1ccccc1)C(=O)c1cc2c(=O)n(C)c3ccccc3c2s1`, the “activity change, negative = inhibition” value is -1.67%.
On the same count and under the same terms, the figure for `Cc1ccc(-c2nnc(Nc3cccc(Br)c3)c3ccccc23)cc1S(=O)(=O)NCC1CCCO1` (stereo unspecified) is -10%.
Still for that read-out and setting: for `CC(C)(C)OC(=O)N1CCC(c2c(C(=O)NCc3ccccn3)cnn2-c2ccc(F)cc2)CC1` the value was -5.83%; for `Oc1ccc2nc(Cc3ccccc3)[nH]c2c1`, -15.7%.
With `CCOC(=O)c1c(C)oc2ccc(N(C(=O)c3ccncc3)S(=O)(=O)c3ccc(CC)cc3)cc12`, the “activity change, negative = inhibition” value is -29.1%.
Take `CCOc1ccc(-c2n[nH]c(=S)n2/N=C/c2cc3c(cc2[N+](=O)[O-])OCO3)cc1`: the Potency is 17.8 µM (active).
Turning to `O=S(=O)(NC1CC1)c1ccc(Cl)cc1`, the “activity change, negative = inhibition” value was -7.53%.
On the same count and under the same terms, the figure for `Cc1ccccc1NC(=O)c1c(NC(=O)c2ccccc2F)sc2c1CCC(C)C2` (stereo unspecified) is 7.27%; for `Cc1ccc(C)c(N2CCN(C(=O)Cn3ncn4cccc4c3=O)CC2)c1` it is -4.23%.
Consider `Cc1cc(C)cc(NC(=O)NC2CCCCCCC2)c1`, for which the “activity change, negative = inhibition” value was -2.76%.
Turning to `CCOc1cc2[nH]c(=S)n(CCCN3CCCC3=O)c(=O)c2cc1OCC`, the Potency is 22.4 µM (active).
Turning to `CCC(=O)N1CCc2cc(CNC(=O)Nc3ccccc3Cl)ccc21`, the “activity change, negative = inhibition” value is -14.4%.
The same measure, in the same setting: the figure for `CCN1CCN(CCCNC(=O)c2ccc3c(c2)sc2nc(-c4ccc(OC)cc4)cn23)CC1` is -23.7%; for `CNc1nnc(-c2ccco2)s1` it is -1.99%.
Still for that read-out and setting: the figure for `Cc1ccc(-n2ncc(C(=O)N(C)Cc3ccccc3)c2-n2cccc2)cc1` is -24.5%.
Still for that read-out and setting: the figure for `COc1ccc(C(=O)NCCCN2CCOCC2)cc1Br` is -4.92%.
For `CCOC(=O)c1ccc(NC(=O)c2csc3c2CCCCC3)cc1`, the “activity change, negative = inhibition” value was 6.91%.
The same measure, in the same setting: for `COc1cccc(N2CCN(c3ccc4nnc(CCC(=O)N5CCN(C)CC5)n4n3)CC2)c1` the value was -5.26%; for `O=C(N/N=C/c1ccccn1)c1cccc(NC(=O)c2ccc(Cl)cc2)c1`, 5.02%.
`CCCCNC(=O)c1ccc2c(c1)NC(=O)C(C(C)C)N2` (stereo unspecified): the “activity change, negative = inhibition” value is -9.9%.
On the same count and under the same terms, the figure for `COc1ccc(-c2cn3c(C)c(C(=O)Nc4cc(C)cc(C)c4)sc3n2)cc1` is -14.4%.
The same measure, in the same setting: for `Cc1ccc2nc3c(cc(C(=O)NC4CCCCC4)c(=N)n3C(C)C)c(=O)n2c1` the value was -7.61%.
As to `O=c1nc(NO)ccn1C1CCCO1` (stereo unspecified), the Potency is 8.91 µM (active).
For the compound `COc1cc2c(cc1OC)C(c1ccccc1Br)NC(=O)C2` (stereo unspecified), the “activity change, negative = inhibition” value is -15.7%.
On to `CCOc1ccccc1N(CC)C(=O)c1cc2ccc3cccnc3c2[nH]1`, for which the “activity change, negative = inhibition” value is -20.1%.
Same read-out and setting: for `Cc1cc(NC(=O)c2cccc(Cl)c2)ccc1-c1cc2ccccc2oc1=O` the value was -15%; for `COC(=O)c1ccc(C2C(C(=O)Nc3ccccc3)=C(C)Nc3nc4ccccc4n32)cc1` (stereo unspecified), -17.2%; for `Cc1ccccc1OCCSc1nc2ccc(NC(=O)c3ccco3)cc2s1`, -9.93%.
The same measure, in the same setting: for `CSc1ccc(S(=O)(=O)NCc2ccc(Cl)cc2)cc1` the value was 14.7%.
Regarding `Cc1ccc(/C=C/C(=O)Nc2ccc([N+](=O)[O-])c(NC(=O)/C=C/c3ccc(C)o3)c2)o1`, the Potency was 79.4 µM (active).
As for `CCOc1ccc2nc(/N=C/c3nc(-c4ccccc4)oc3O)sc2c1`, the “activity change, negative = inhibition” value is 0.641%.
With `O=C(Cn1c(=O)n(-c2ccc(F)cc2)c(=O)c2sccc21)Nc1cccc(C(F)(F)F)c1`, the “activity change, negative = inhibition” value was -13.7%.
Regarding `S=c1[nH]nc2c3c4c(sc3ncn12)CCCC4`, the Potency was 22.4 µM (active).
For the compound `CCOc1ccc(C2c3[nH]c4ccccc4c3CCN2Cc2cccn2-c2ncccn2)cc1` (stereo unspecified), the Potency is 44.7 µM (active).
For `O=C(Nc1ccc(S(=O)(=O)Nc2ncccn2)cc1)C12CC3CC(CC(C3)C1)C2`, the “activity change, negative = inhibition” value was -12.5%.
Still for that read-out and setting: the figure for `COCCCNC(=S)NC(=O)c1ccc([N+](=O)[O-])cc1` is -20%; for `COc1ccc(CN2CCN(Cc3cn(C)nc3-c3ccccc3)CC2CCO)c(C)c1C` (stereo unspecified) it is -17.6%; for `CCn1cc(C(=O)OCC(=O)Nc2cc(C)cc(C)c2)c(=O)c2ccc(C)nc21` it is -10.6%.
As to `CN(CC(=O)NCc1ccc(Cl)cc1)S(=O)(=O)c1cccs1`, the Potency was 89.1 µM (active).
For `CCc1nn(CCCC(=O)NCc2ccccc2OC)c(=O)c2cc3occc3n12`, the “activity change, negative = inhibition” value is 4.03%.
On the same count and under the same terms, the figure for `COc1ccc(-c2nc(SCC(=O)N3CCOCC3)n[nH]2)cc1` is -4.35%.
On to `CCOC(=O)C1Nc2ccc(C(F)(F)F)cc2C2C=CCC12` (stereo unspecified), for which the Potency was 50.1 µM (active).
Turning to `O=C1c2ccccc2-c2ncnc3c(N4CCOCC4)cc(N4CCOCC4)c1c23`, the Potency was 44.7 µM (active).
Regarding `CCc1nn(CC(=O)N2CCN(c3ccc(Cl)cc3)CC2)c(=O)c2cc3occc3n12`, the “activity change, negative = inhibition” value was -32.2%.
On the same count and under the same terms, the figure for `COc1ccc(Cl)cc1C(=O)Nc1ccc(N(C)C(C)=O)cc1` is -14.2%.
Still for that read-out and setting: for `Cc1cccn2c(=O)c3cc(C(=O)NC(C)c4ccccc4)c(=N)n(CCCO)c3nc12` (stereo unspecified) the value was -10%; for `COc1ccc(OCC(=O)Nc2cccc(C(=O)OCc3cc(=O)n4nc(C)sc4n3)c2)cc1`, -23.8%; for `CN1C(=O)c2ccccc2Sc2ccc(NC(=O)Cc3ccc(Cl)cc3)cc21`, -28.3%.
`COc1cccc(-n2ccn(CC(=O)NCc3ccc(C)cc3)c(=O)c2=O)c1`: the “activity change, negative = inhibition” value is -11.2%.
